Laboratory results from PubChem BioAssay (EPA / NIEHS).
Some structures have more than one record in an assay (separate samples or runs), and their calls can disagree. Active and inactive are the calls of the source. Rule for the calls: active = hit-call score of the fitted dose curve at least 0.9, where 1 is the maximum; inactive = score below 0.9.

Target: Transcriptional activator Myb (Homo sapiens) (UniProt P10242)
Assay: ATG_Myb_CIS: Attagene CIS-FACTORIAL HepG2 Assay for human Myeloblastosis (Myb) Proto-Oncogene Transcription Factor (AID 2282986)
Settings: HepG2 Attagene CIS-FACTORIAL Myb reporter transcription; actives raise or lower the signal
Description: ATG_CIS is a cell-based, multiplexed-readout assay that uses HepG2, a human liver cell line, with measurements taken at 24 hours after chemical dosing in a 24-well plate.ATG_Myb_CIS is one of 52 assay component(s) measured or calculated from the ATG_CIS assay. It is designed to make measurements of mRNA induction, a form of inducible reporter, as detected with fluorescence intensity signals by Reverse transcription polymerase chain reaction (RT-PCR) and Capillary electrophoresis technology.Data from the assay component ATG_Myb_CIS was analyzed into 1 assay endpoint. This assay endpoint, ATG_Myb_CIS, was analyzed with bidirectional fitting relative to DMSO as the negative control and baseline of activity. Using a type of inducible reporter, measures of mRNA for gain or loss-of-signal activity can be used to understand the reporter gene at the transcription factor-level as they relate to the gene MYB. Furthermore, this assay endpoint can be referred to as a primary readout, because this assay has produced multiple assay endpoints where this one serves a reporter gene function. To generalize the intended target to other relatable targets, this assay endpoint is annotated to the dna binding intended target family, where the subfamily is MYB proteins.
Human liver HepG2 cells are transiently transfected with multiple reporter transcription units (MRTUs) in 6-well plates using FuGene 6 reagent (Roche; 3 ml FuGene/1 mg DNA). The MRTU constructs are regulated by a cis-regulating element (promoter). […] A major difference between the CIS and TRANS system is that in CIS activities of endogenous TFs are measured, whereas the TRANS assay evaluates changes in activities of exogenous, chimeric NR-Gal4 proteins. […] At the end of 24 hour incubation, total RNA was isolated using TriZol reagent (Invitrogen). The isolated RNA is then reverse-transcribed using oligo(dT) primer and Mo-MLV reverse transcriptase (Invitrogen) with DNAse I (Ambion) treatment for 30 min. The one-tenth of the produced cDNA was amplified by PCR using Taq DNA polymerase (Invitrogen) and two reporter sequence-specific primers. The PCR products were fluorescently labeled by primer extension with 6-arboxyfluorescein (6-FAM) 5'-labeled reporter sequence-specific primer (2 min at 95 C, 20 s at 68 C and 10 min at 72 C) and these products were digested with 5U of HpaI (New England Biolabs) for 2h at 37 C. The fragments were purified using Qiaquick PCR columns (Qiagen), analyzed on an ABI 3130xL genetic analyzer (Applied Biosystems) with peak positions identified by using a set of X-rhodamine (ROX)-labeled MapMarker1000 molecular weight standards (BioVentures). The raw capillary electrophoresis data was processed using Attagraph software (Attagene).

Sequence of Transcriptional activator Myb (Homo sapiens) (P10242 whole entry, looked up): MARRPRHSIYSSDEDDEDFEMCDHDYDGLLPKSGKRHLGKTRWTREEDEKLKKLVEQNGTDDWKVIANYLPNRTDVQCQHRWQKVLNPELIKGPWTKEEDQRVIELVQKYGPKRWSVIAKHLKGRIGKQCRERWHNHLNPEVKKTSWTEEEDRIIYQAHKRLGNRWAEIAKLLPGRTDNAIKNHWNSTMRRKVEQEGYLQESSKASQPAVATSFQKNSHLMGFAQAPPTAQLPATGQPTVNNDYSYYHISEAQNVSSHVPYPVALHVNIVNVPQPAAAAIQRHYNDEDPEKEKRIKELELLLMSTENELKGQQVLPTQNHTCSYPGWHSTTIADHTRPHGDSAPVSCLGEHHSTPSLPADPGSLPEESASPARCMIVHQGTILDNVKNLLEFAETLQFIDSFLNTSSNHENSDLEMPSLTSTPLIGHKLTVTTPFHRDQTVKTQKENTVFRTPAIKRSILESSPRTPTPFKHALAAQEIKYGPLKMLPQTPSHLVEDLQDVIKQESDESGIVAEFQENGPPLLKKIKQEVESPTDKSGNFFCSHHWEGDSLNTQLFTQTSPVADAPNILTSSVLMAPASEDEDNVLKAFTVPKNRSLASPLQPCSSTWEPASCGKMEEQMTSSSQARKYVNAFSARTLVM

Row | Structure (SMILES) | outcome | AC50
1 | O=C(O)CCC(F)(F)C(F)(F)C(F)(F)C(F)(F)C(F)(F)C(F)(F)F | inactive | 
2 | CCCCCCCCCCCC(=O)O | inactive | 
3 | O=S(=O)(O)C(F)(F)C(F)(F)C(F)(F)C(F)(F)C(F)(F)C(F)(F)C(F)(F)C(F)(F)C(F)(F)C(F)(F)F | inactive | 
4 | CCCCCCCCCCCC[N+](C)(C)CCCCCCCCCCCC | inactive | 
5 | O=C1OC(=O)C(F)(F)C1(F)F | inactive | 
6 | CC[N+](CC)(CC)Cc1ccccc1 | inactive | 
7 | CCCCC(CC)C(=O)O (stereo not given) | inactive | 
8 | FC(F)(F)C1(F)C(F)(F)C(F)(F)C(F)(F)C1(F)F | inactive | 
9 | O=C(F)C(F)(F)C(F)(F)C(F)(F)C(=O)F | inactive | 
10 | CC1=CC(=O)c2ccccc2C1=O | inactive | 
11 | FC(F)=C(F)C(F)(F)C(F)(F)C(F)(F)C(F)F | inactive | 
12 | CCC(C)c1nccnc1OC (stereo not given) | inactive | 
13 | C=C(c1ccc(C(=O)O)cc1)c1cc2c(cc1C)C(C)(C)CCC2(C)C | inactive | 31 µM (active)
14 | CCCCCCCC(OC)OC | inactive | 
15 | CN(Cc1cnc2nc(N)nc(N)c2n1)c1ccc(C(=O)N[C@@H](CCC(=O)O)C(=O)O)cc1 | inactive | 
16 | Nc1ccc(O)c(C(=O)O)c1 | inactive | 
17 | CCC(=O)C=Cc1ccc(OC)cc1 |  | 137 µM (active)
18 | CC(C)(O)C(=O)c1ccccc1 | inactive | 
19 | COC(=O)CC(C(C)=O)C(=O)OC (stereo not given) | inactive | 

Row | Structure (SMILES) | outcome | AC50
20 | NNc1nc(-c2ccc([N+](=O)[O-])cc2)cs1 | inactive | 
21 | FC(F)(F)N1C(F)(F)C(F)(F)OC(F)(F)C1(F)F | inactive | 
22 | O=C(O)C(F)(F)OC(F)(F)C(F)(F)OC(F)(F)C(F)(F)OC(F)(F)C(F)(F)C(F)(F)C(F)(F)F | inactive | 
23 | CCN(CCC#N)c1ccccc1 | inactive | 
24 | O=C(CC(=O)C(F)(F)C(F)(F)C(F)(F)F)c1cccs1 | inactive | 50 µM (active)
25 | c1cc2cccc3c4cccc5cccc(c(c1)c23)c54 | inactive | 
26 | CCCCCC(C)OC(=O)COc1ccc(Cl)c2cccnc12 (stereo not given) | inactive | 
27 | O=CC(F)(F)C(F)(F)C(F)(F)F | inactive | 
28 | O=C(O)CN(CCCN(CC(=O)O)CC(=O)O)CC(=O)O | inactive | 
29 | O=CC(F)(F)C(F)(F)C(F)(F)C(F)F | inactive | 
30 | O=C(c1ccccc1)c1ccccc1 | inactive | 
31 | CS(=O)(=O)c1ccc([C@@H](CC2CCCC2)C(=O)Nc2cnccn2)cc1Cl | inactive | 
32 | C=CC(=O)OCCC(F)(F)C(F)(F)C(F)(F)C(F)(F)C(F)(F)C(F)(F)C(F)(F)C(F)(F)F | inactive | 
33 | CC1CNCC(C)O1 (stereo not given) | inactive | 
34 | OCCN1CN(CCO)CN(CCO)C1 | inactive | 
35 | OCC1CCC(CO)CC1 (stereo not given) | inactive | 
36 | CCCCCc1ccc(O)cc1 | inactive | 
37 | CC(C)[C@@H]1CC[C@@H](C)C[C@H]1O | inactive | 
38 | CCC1CO1 (stereo not given) | inactive | 
